# In PubChem BioAssay (NCI):
# The panel holds about 83,000 compounds, 20% with a hit somewhere; the sample as a whole holds those more often.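 Activity criterion: percent growth below 10, measured after cells in 96-well plates were exposed to a single compound concentration for 48 hours.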 Values without a mark were called inactive. Activity calls are given as the source filed them.
# What was measured:
# Assay in all cases: NCI-60 one-dose screen, 48 h (100 = growth as untreated, 0 = no growth, -100 = all killed)
# Conditions in all cases: 10 µM unless noted
# SR leukemia = tested on: SR leukemia
# RPMI-8226 leukemia = tested on: RPMI-8226 leukemia
# OVCAR-8 ovarian = tested on: OVCAR-8 ovarian
# OVCAR-5 ovarian = tested on: OVCAR-5 ovarian
# OVCAR-4 ovarian = tested on: OVCAR-4 ovarian
# SK-OV-3 ovarian = tested on: SK-OV-3 ovarian
# IGROV1 ovarian = tested on: IGROV1 ovarian
# OVCAR-3 ovarian = tested on: OVCAR-3 ovarian
# HS 578T breast = tested on: HS 578T breast
# NCI/ADR-RES ovarian = tested on: NCI/ADR-RES ovarian
# T-47D breast = tested on: T-47D breast
# BT-549 breast = tested on: BT-549 breast
# MDA-MB-435 melanoma = tested on: MDA-MB-435 melanoma
# SW-620 colon = tested on: SW-620 colon
# MCF7 breast = tested on: MCF7 breast
# HCT-116 colon = tested on: HCT-116 colon
# HCC-2998 colon = tested on: HCC-2998 colon
# KM12 colon = tested on: KM12 colon
SMILES,growth (SR leukemia),growth (RPMI-8226 leukemia),growth (OVCAR-8 ovarian),growth (OVCAR-5 ovarian),growth (OVCAR-4 ovarian),growth (SK-OV-3 ovarian),growth (IGROV1 ovarian),growth (OVCAR-3 ovarian),growth (HS 578T breast),growth (NCI/ADR-RES ovarian),growth (T-47D breast),growth (BT-549 breast),growth (MDA-MB-435 melanoma),growth (SW-620 colon),growth (MCF7 breast),growth (HCT-116 colon),growth (HCC-2998 colon),growth (KM12 colon)
C#CCO[C@H]1CC(CC#C)(CC#C)C(=O)[C@@H]2[C@H]1[C@H]1C[C@@H]3[C@@]4(C)CCC[C@@](C)(C(=O)OC)[C@@H]4CC[C@@]23C=C1C(C)C,-4.27% (active),54.2%,58.4%,92.3%,85.2%,95.8%,-64.2% (active),71.7%,94.2%,78.5%,84%,101%,100%,95.9%,96.1%,96.1%,103%,63.1%
Cc1nc2ccccc2c(/C=C/c2ccccc2)c1C(=O)/C=C/c1ccccc1,12.3%,8.21% (active),10.4%,6.51% (active),38.5%,68.1%,18.5%,3.37% (active),41.9%,7.26% (active),15.6%,40.6%,-17.2% (active),-65.6% (active),17%,-43% (active),31.6%,11.6%
O=C(N=Nc1c(O)[nH]c2ccccc12)Nc1ccc(F)cc1,84.2%,91%,96.7%,90.4%,103%,80.5%,85.2%,102%,96.2%,104%,66.2%,89.6%,98.3%,89.4%,71.3%,82%,100%,85.5%
O=C(Nc1ncc(Cc2cc(C(F)(F)F)ccc2Cl)s1)c1cccs1,16.1%,55.7%,68.6%,83.9%,63.4%,69.2%,52.7%,50.5%,71%,29.7%,31.9%,46.9%,1.23% (active),47%,30%,39.9%,64.5%,29.5%
COc1ccc(/C=C2\CN(C(=O)C(Cl)Cl)C/C(=C\c3ccc(OC)cc3)C2=O)cc1,1.01% (active),-14.3% (active),19%,9.63% (active),3.73% (active),41.6%,-50.7% (active),-75.3% (active),17.8%,11.6%,2.86% (active),-19.3% (active),-37.4% (active),-41.5% (active),-28.5% (active),-70.2% (active),-77% (active),-70.3% (active)
COc1ccc(C2CC(c3cc(OC)c(OC)c(OC)c3)=NO2)cc1OCCCCOc1cc2c(cc1OC)C(=O)N1CCC[C@H]1C=N2 (stereo not given in full),-18.1% (active),17.1%,26.1%,17.9%,13.8%,22%,-21.5% (active),0.847% (active),0.334% (active),19.8%,11.4%,-71.4% (active),-58.1% (active),-21.9% (active),5.25% (active),8.33% (active),-67.3% (active),-22% (active)
O=C(Nc1ncc(Cc2ccccc2)s1)c1ccc2c(c1)OCCCO2,7.17% (active),14.3%,44.9%,47.6%,52.3%,55.2%,41.1%,-10.5% (active),49.7%,9.35% (active),18.1%,48.8%,-34.2% (active),38.1%,16.1%,23%,22%,16.4%
COc1cccc(C(=O)NNc2nc(Cl)nc(Cl)n2)c1,101%,95.7%,95.4%,101%,107%,102%,100%,106%,95.3%,104%,91.6%,103%,105%,107%,82.8%,108%,95.2%,105%
N#C/C(=C\c1ccc([N+](=O)[O-])cc1)n1nnc2cc(F)c(F)cc21,-0.476% (active),-22.4% (active),11.4%,21%,9.19% (active),94.2%,-10.9% (active),-40.1% (active),58.4%,9.64% (active),-15.2% (active),77.6%,41.1%,-18.5% (active),21.8%,-46.4% (active),-56.2% (active),3.75% (active)
CCCCNC(=O)Oc1ccc(/C(=C(/C)Cc2ccc(OC)cc2)c2ccc(OCCN3CCCCC3)cc2)cc1,-40.5% (active),32.3%,84.7%,84.5%,69.3%,95.5%,84.5%,77.1%,72.9%,81.9%,37.9%,81.9%,67.8%,77.4%,26.9%,41.8%,75.5%,73.6%
Cc1cc(Nc2ccc(C(=O)N3CCCC3)cc2)nc(NCCCNc2ccnc3cc(Cl)ccc23)n1,19.1%,74.8%,108%,103%,70%,101%,76.2%,90.3%,92.3%,99.8%,77.8%,84.6%,79.6%,95.9%,51.6%,54.5%,80.9%,87.4%
CC1C=CC(OC(=O)C(C)(O)CCC(O)(C(=O)OC2CC(O)C(C(C)C)CC2(C)O)C(C)C)(C(C)C)CC1 (stereo not given),-24.7% [4.63 µM] (active),-39.7% [4.63 µM] (active),-9.1% [4.63 µM] (active),-85.3% [4.63 µM] (active),-90.5% [4.63 µM] (active),-91.5% [4.63 µM] (active),-70.6% [4.63 µM] (active),-94.3% [4.63 µM] (active),22.4% [4.63 µM],-9.57% [4.63 µM] (active),-47.1% [4.63 µM] (active),-81% [4.63 µM] (active),-92% [4.63 µM] (active),-67.8% [4.63 µM] (active),-67.6% [4.63 µM] (active),-40% [4.63 µM] (active),-72.8% [4.63 µM] (active),-77.4% [4.63 µM] (active)
COc1cc(-c2nc3c(ncc4ccc(=O)n(-c5ccccc5)c43)s2)cc(OC)c1OC,74.5%,52.9%,88.3%,73.5%,72.8%,80%,53.5%,79.7%,52.6%,73.1%,37.9%,61.8%,81%,89.4%,55.1%,79.6%,85%,79.3%
O=C(CSc1nc(-c2ccccc2)cc(=O)[nH]1)Nc1nc(-c2ccccc2)cs1,45.1%,96.1%,97%,95.9%,96.1%,84.1%,57.8%,101%,90%,93.2%,71.8%,88%,105%,107%,76.9%,90.3%,111%,95.5%
C=C1C(=O)O[C@H]2[C@H]1CC/C(COC(=O)c1ccc(C(=O)O)s1)=C\CC[C@@]1(C)O[C@@H]21,-12.8% (active),-25.9% (active),17.9%,48.6%,35.2%,96.6%,-26.8% (active),0.215% (active),37.6%,42%,43%,42.9%,11.7%,4.69% (active),13%,11.4%,61.6%,55.6%
